# Only a selection was taken, and hits are over-represented in it overall.
# Pf Dd2 growth: Plasmodium falciparum Dd2 growth inhibition; Potency, µM (top dose mostly 28.9 µM), without a hit: at the highest dose activity, negative = inhibition, actives largely listed as inhibitors; P. falciparum Dd2 growth, SYBR Green, 72 h; hit rate 4.3% among 120,000; active means well fitted inhibition curve with a large enough effect;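 further: plate controls were DMSO vehicle for no effect and reference drug for full effect; nearly all actives have a fitted effect of over 65% in size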
#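 Readout: SYBR Green fluorescence, 485 nm excitation, 535 nm emission, after ~16 h lysis at 37C. Before that, Dd2-infected red cells (2.5% hematocrit) grew 72 h with compound, 29 uM top final concentration.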
# * = called active by the depositor; i = inactive; [ ] = another dose, or the depositor's remark. Potency means the concentration at half of the fitted maximal effect.
SMILES,Pf Dd2 growth
Cc1c(C(=O)N2CCCCC2)c(S(=O)(=O)NCc2ccc(N(C)C)cc2)c(C)n1C,-17.0%
Cc1ccc(-c2cc(-c3ccncc3)c3cncn3c2)cn1,-7.3%[44.1 µM]
COc1ccc(CN2C(=O)[C@@H]3C[C@@H](CN3C3CCN(C)CC3)Oc3ccccc32)cc1,10µM*
C=CCNC(=O)Cc1ccc(N(Cc2ccc(C)cc2)C(=O)c2ccco2)cc1,-2.1%
O=C1CCCCC(CNC(=O)c2nccc3ccccc23)N1 (stereo unspecified),32.9%
O=C(Nc1ccc(S(=O)(=O)N(Cc2ccccc2)c2ccccc2)cc1)c1ccc(F)cc1,69.1%
COc1ccc(-c2noc([C@@H](C)NCC3CCCC3)c2C(=O)O)cc1,8.9%[44.1 µM]
CCn1c2c(c(=O)n1Cc1ccccc1)CCN(C(=O)C1CCC(OC)CC1)C2 (stereo unspecified),13.1%[44.1 µM]
COc1ccc(OC)c(CCNC(=O)c2ccc3c(c2)N(Cc2ccccc2)CCS3)c1,-20.7%
COc1ccc(-n2c(SCC(=O)NCc3ccc(C)cc3)nc3n[nH]c(C)c3c2=N)cc1,10µM*
COCCN1CCCCCC(O)c2cc(C(=O)NCCc3c[nH]c4ccccc34)ccc21 (stereo unspecified),5.01µM*
c1ccc(C(c2cccs2)c2c[nH]c3ccccc23)cc1 (stereo unspecified),-20.0%
CCNC(=O)N1CCCC(c2noc(COc3ccccc3F)n2)C1 (stereo unspecified),i
COc1ccc(CN2C(=O)CO[C@H](c3ccc(NC(=O)Nc4ccccc4)cc3)[C@H]2CO)cc1,i
COC(=O)c1ccc(Cn2c(SCC(=O)NCc3ccccc3)nc3ccccc32)cc1,27.0%
COc1cccc([C@@H]2CCN(Cc3cn[nH]c3C(=O)O)C[C@H]2O)c1,-2.9%
COc1cccc(C2C(C(=O)Nc3ccccc3)=C(C)Nc3nnnn32)c1OC (stereo unspecified),-24.9%
CC(=O)N1CCC(N2CCC3(CC2)CN(Cc2ccccc2)CC3CO)CC1 (stereo unspecified),22.0%
CCOC(=O)c1ccc2c(c1)N(Cc1ccccc1)C(=O)c1ccccc1S2,-12.8%
COC[C@@H]1CN(Cc2ccccn2)C[C@H]1C(=O)NC1CC1,7.0%
O=S(=O)(c1ccc(F)cc1)N1CCC(OC2CCN(Cc3ccccc3)CC2)CC1,i
O=C1NCc2ccccc2CC12CCN(Cc1ccccc1Cl)CC2,-12.8%
Cc1ccc(C#N)c(N2CCCC(c3nccn3CC3CCC3)C2)n1 (stereo unspecified),i
O=C(C1CCN(c2cnn(Cc3ccccc3)c(=O)c2)C1)N1CCCC1 (stereo unspecified),-9.0%
CCCCN1C(=O)c2ccccc2C(C(=O)Nc2nc(C)cs2)C12CCCC2 (stereo unspecified),5.01µM*
SMILES,Pf Dd2 growth
COc1ccc(F)c(CN2CCCC(O)(CN(C)Cc3cc(C)on3)C2=O)c1 (stereo unspecified),-5.4%
Cc1c(C(=O)N2CC[C@](C)(O)[C@@H](O)C2)[nH]c2c(F)cccc12,-11.6%
O=C(NCCc1ccc(Cl)cc1)c1ccc2c(c1)N(Cc1ccccc1)CCS2,1.1%
CC(=O)Nc1nc2n(n1)C(c1ccc(F)cc1)C=C(c1ccc(Cl)cc1)N2 (stereo unspecified),10µM*
COCC(=O)N1CC[C@@H](CC(=O)O)[C@@H](CCN2CCC(n3c(=O)[nH]c4ccccc43)CC2)C1,33.6%
CC(C)c1noc(-c2cn(C3CCCN(C(=O)c4ccc5c(c4)OCO5)C3)nn2)n1 (stereo unspecified),i
COc1ccc(-c2cc(=O)oc3c4c(ccc23)OCN(Cc2ccccc2)C4)cc1,0.891µM*
CNC(=O)[C@@H]1C[C@@H](n2cc(C(C)(C)NC(=O)c3cccc(Cl)c3)nn2)CN1,1.3%
O=C(NCc1nnc2cc(-c3nc(C4CC4)no3)ccn12)c1ccccc1Cl,-5.3%
COCC1CN(C)CC12CCN(Cc1cc(Br)ccc1F)CC2 (stereo unspecified),3.55µM*
COc1ccccc1C(=O)Nc1c(C(=O)N2CCN(c3ccc(F)cc3)CC2)oc2ccccc12,50.0%
Cc1cc(C)n(-c2ccc(F)cc2CN2CCC3(CC2)COC(=O)O3)n1,-5.4%
CCc1nc(-c2c3n(c(=O)n(CC(=O)Nc4ccc(C)cc4C)c2=O)CCCCC3)no1,i
O=C(c1ccc(Cl)cc1)N1CCC(N2Cc3cccn3C2=O)CC1,17.1%
O=C(c1ccccc1)N1CCN2C(=O)N(Cc3ccccn3)C[C@H]2C1,i
O=C(NCC1(O)CCCN(C(=O)c2cccs2)CC1)N1CCOCC1 (stereo unspecified),3.4%
Cc1ccccc1OCc1nc2ccccc2n1Cc1ccccc1Cl,27.3%
CCCCCOC(=O)c1ccc(Nc2nc(C(=O)OCC)nc3ccccc23)cc1,5.2%
Cc1cc(C(=O)N2CCC3(CC2)CC(N(Cc2ccc(F)cc2)C2CC2)CCO3)n(C)n1 (stereo unspecified),i
CCC(=O)N1CCCC1c1nc(CCOCC2CCOCC2)no1 (stereo unspecified),-23.4%
CCOc1ccc(C(=O)Nc2c(C)nc(Nc3ccccc3)nc2Nc2ccccc2)cc1OCC,12.6µM*
O=C(NCC(c1cccnc1)N1CCN(Cc2ccccc2)CC1)C(=O)Nc1cccc(Cl)c1 (stereo unspecified),3.98µM*
Cc1cc(C(=O)N2CCN(c3ccccc3)CC2)c2c(C)nn(-c3cccc(F)c3)c2n1,15.7%
COc1ccc2[nH]c(C(=O)N3CCCN(S(=O)(=O)c4ccccc4)CCC(=O)NCC3)cc2c1,12.6µM*
Cc1cc(=O)n(CC(=O)Nc2ccc(Br)cc2)c(N2CCC(C)CC2)n1,-23.9%
SMILES,Pf Dd2 growth
O=C1OCC2=C1C(c1ccccc1)NC(=O)N2CC(=O)N1CCOCC1 (stereo unspecified),-1.1%
c1ccc2c(Cc3nnc([C@H]4CCN(CC5CC5)C4)o3)c[nH]c2c1,i
Cc1cncc(C(=O)N2C[C@H]3OC(=O)N(CCc4cccc(Cl)c4)[C@H]3C2)c1,-9.0%
O=C(c1ccc(Cl)cc1)N1CC2(CCN(Cc3cccnc3)CC2)Cc2ccccc21,-26.5%
Cc1cnc(CC2CCCN(C(=O)c3cccnc3)C2)n1Cc1ccc(F)cc1 (stereo unspecified),i
CCc1cccc(NC(=O)Cn2c(N(C)Cc3ccccc3)nc(C)cc2=O)c1,i
COCc1cc(NCc2cccnc2Oc2cccc(C(F)(F)F)c2)ncn1,-19.9%
COc1cccc(CN2CCn3c(nn(-c4ccncc4)c3=O)C2)c1,-5.6%
O=C1N(CCCCOc2ccccc2)c2ccccc2NC12CCNCC2,7.94µM*
CN1CCCCCCN(S(=O)(=O)c2cccc(F)c2)[C@H]2CCC[C@H]2C1=O,2.51µM*
Cc1nc(N2CCC(NC(=O)C3CCC3)CC2)cc(C(F)(F)F)n1,i
N#Cc1ccc(C(=O)NC2CCCN(c3cc(-c4ccc(Cl)cc4)[nH]n3)C2)cc1 (stereo unspecified),i
CC(C)CCN1CCC(N2CCN(S(=O)(=O)C(C)C)CC2)C1=O (stereo unspecified),5.4%
Cc1ccc(-n2nc(C)c([C@@H]3C=C[C@@H](NC(=O)NC4CCCCC4)C3)c2C)cc1Cl,-18.9%[44.1 µM]
CCOC(=O)c1ccc(NC(=O)CCc2c(C)nc3cc(-c4ccc(OC)cc4OC)nn3c2C)cc1,5.01µM*
CCN1c2cc(C(=O)Nc3ccc(OC)cc3)ccc2C(=O)N2CCCC21 (stereo unspecified),-14.4%
